The supplement of paper PMC8975748
Where a name gives a salt, the structure may show the parent alone.

Tested on: Saccharomyces cerevisiae BY4741 SeMeCo community
Test: z-score of subpopulation abundance vs DMSO median, subpopulation auxotrophic for H; higher = larger share of this subpopulation than in DMSO controls
Details: 10 µM; 24 h; SM minimal medium; subpopulation (auxotrophy): H
Method: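 Fluorescent four-plasmid SeMeCo (self-establishing metabolically cooperating S. cerevisiae BY4741 community; plasmids pH-mRuby2, pL-mWasabi, pU-eCFP, pM-TagRFP657) was grown 24 h in minimal SM medium with each Selleck FDA-approved drug at 10 µM in 384-well plates. Cells were fixed and imaged by high-content confocal microscopy. For each auxotrophic subpopulation (and the prototroph), a z-score gives the deviation from the DMSO vehicle-control population median.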

Compared with C=C(C)[C@H]1Cc2c(ccc3c2O[C@@H]2COc4cc(OC)c(OC)cc4[C@@H]2C3=O)O1 [Rotenone (Barbasco)], COc1cc2c(cc1OC)C1CC(=O)C(CC(C)C)CN1CC2 (stereo not given) [Tetrabenazine (Xenazine)] is lower in “z-score of subpopulation abundance” value: 0.51 for the first, 0.02 for the second.

Compared with C=CN1CCCC1=O.II [Povidone iodine], COC(=O)C1=CCCN(C)C1 [Arecoline HBr] is lower in “z-score of subpopulation abundance” value: 1.96 for the first, 0.32 for the second.

First: COc1ccc(C=O)cc1 [p-Anisaldehyde]
Second: COc1ccc(C(CN(C)C)C2(O)CCCCC2)cc1 (stereo not given) [Venlafaxine]
The “z-score of subpopulation abundance” value of the first is higher: -0.35 for the first, -1.33 for the second.

Compared with CC[C@@]1(O)C(=O)OCc2c1cc1n(c2=O)Cc2cc3ccccc3nc2-1 [Camptothecin], CC(C)=CCOc1c2occc2cc2ccc(=O)oc12 [Imperatorin] is higher in “z-score of subpopulation abundance” value: -1.03 for the first, 0.08 for the second.

First: Cn1cc(C2=C(c3cn(C4CCN(Cc5ccccn5)CC4)c4ccccc34)C(=O)NC2=O)c2ccccc21
Second: O=C(O[C@H]1C[N+]2(CCCOc3ccccc3)CCC1CC2)C(O)(c1cccs1)c1cccs1 [Aclidinium Bromide]
The “z-score of subpopulation abundance” value of the first is lower: -2.71 for the first, -0.92 for the second.

Compared with CN(C)[C@@H]1C(=O)C(C(N)=O)=C(O)[C@@]2(O)C(=O)C3=C(O)c4c(O)cccc4[C@@](C)(O)[C@H]3C[C@@H]12 [Tetracycline HCl], CN(C)[C@@H]1C(=O)C(C(N)=O)=C(O)[C@@]2(O)C(=O)C3=C(O)c4c(O)ccc(Cl)c4[C@@](C)(O)[C@H]3C[C@@H]12 [Chlortetracycline HCl] is lower in “z-score of subpopulation abundance” value: 1.08 for the first, 0.94 for the second.

Compared with C[C@@H]1O[C@@H](O[C@H]2C[C@@H](O)[C@]3(CO)[C@H]4[C@H](O)C[C@]5(C)[C@@H](C6=CC(=O)OC6)CC[C@]5(O)[C@@H]4CC[C@]3(O)C2)[C@H](O)[C@H](O)[C@H]1O [Ouabain], CCN1CC2(OC(=O)c3ccccc3NC(C)=O)CCC(OC)C34C1C(CC23)C1(O)CC(OC)C2CC4C1(O)C2OC (stereo not given) [Lappaconitine] is higher in “z-score of subpopulation abundance” value: -1.13 for the first, -0.16 for the second.

Compared with CC(=O)O[C@H]1C[C@@H]2CC[C@@H]3[C@H](CC[C@@]4(C)[C@H]3C[C@H]([N+]3(C)CCCCC3)[C@@H]4OC(C)=O)[C@@]2(C)C[C@@H]1[N+]1(C)CCCCC1 [Pancuronium dibromide], O=C(O[C@H]1C[C@H]2CC[C@@H](C1)[N+]21CCCC1)C(O)(c1ccccc1)c1ccccc1 [Trospium chloride] is lower in “z-score of subpopulation abundance” value: -0.63 for the first, -0.71 for the second.

First: CN1C(=O)COc2c(C(=O)NC3CN4CCC3CC4)cc(Cl)cc21 (stereo not given) [Azasetron HCl]
Second: COc1ccc2c(c1)[C@]13CCCC[C@@H]1[C@H](C2)N(C)CC3 [Dextromethorphan hydrobromide hydrate]
The “z-score of subpopulation abundance” value of the first is lower: -0.91 for the first, 0.44 for the second.

Going from CN1[C@@H]2CC[C@H]1C[C@@H](OC(=O)C(CO)c1ccccc1)C2 (stereo not given in full) [Atropine sulfate monohydrate] to CN1[C@@H]2CC[C@H]1C[C@@H](OC(=O)[C@H](CO)c1ccccc1)C2 [Hyoscyamine], the “z-score of subpopulation abundance” value falls from -0.43 to -0.74.

First: CC1(C)SC2C(N)C(=O)N2C1C(=O)O (stereo not given) [6-Aminopenicillanic acid]
Second: CN(C)[C@@H]1C(=O)C(C(N)=O)=C(O)[C@@]2(O)C(=O)C3=C(O)c4c(O)cccc4[C@@](C)(O)[C@H]3[C@H](O)[C@@H]12 [Oxytetracycline Dihydrate]
The “z-score of subpopulation abundance” value of the first is higher: 0.55 for the first, 0.31 for the second.

Compared with C#C[C@]1(O)C=C[C@H]2[C@@H]3CCC4=CC(=O)CC[C@@H]4[C@H]3CC[C@@]21CC [Gestodene], C=CC[C@]1(O)CC[C@H]2[C@@H]3CCC4=CC(=O)CCC4=C3C=C[C@@]21C [Altrenogest] is lower in “z-score of subpopulation abundance” value: 0.25 for the first, 0.24 for the second.

First: N[C@@H]1C[C@H]1c1ccccc1 [Tranylcypromine (2-PCPA) HCl]
Second: C=C[C@H]1CN2CC[C@H]1C[C@H]2[C@H](O)c1ccnc2ccccc12 [Cinchonidine]
The “z-score of subpopulation abundance” value of the first is lower: -0.67 for the first, -0.15 for the second.

Compared with COc1ccc2c3c([nH]c2c1)C(C)=NCC3 [Harmaline], COc1ccc(C(CN(C)C)C2(O)CCCCC2)cc1 (stereo not given) [Venlafaxine HCl] is lower in “z-score of subpopulation abundance” value: 2.23 for the first, -0.98 for the second.

First: Cc1cc(O)ccc1Cl [Chlorocresol]
Second: Oc1cc(Cl)ccc1Oc1ccc(Cl)cc1Cl [Triclosan]
The “z-score of subpopulation abundance” value of the first is higher: -0.85 for the first, -1.93 for the second.

Compared with CN1c2ccccc2C(NCCCCCCC(=O)O)c2ccc(Cl)cc2S1(=O)=O (stereo not given) [Tianeptine sodium], CCN(CC)CCOC(=O)C(O)(c1ccccc1)c1ccccc1 [Benactyzine hydrochloride] is higher in “z-score of subpopulation abundance” value: -0.28 for the first, -0.16 for the second.

Compared with C[C@@H]1CC[C@H]2[C@@H](C)C(=O)O[C@@H]3O[C@@]4(C)CC[C@@H]1[C@]32OO4 [Artemisinin], CC[C@H]1CN2CC[C@]3(C(=O)Nc4ccccc43)[C@@H]2C[C@@H]1/C(=C\OC)C(=O)OC [Rhynchophylline] is lower in “z-score of subpopulation abundance” value: 1.06 for the first, -0.08 for the second.

Compared with CN[C@@H]1[C@@H](O)[C@@H](O[C@@H]2[C@@H](O)[C@H](O[C@H]3O[C@H](CN)CC[C@H]3N)[C@@H](N)C[C@H]2N)OC[C@]1(C)O.CN[C@@H]1[C@@H](O)[C@@H](O[C@@H]2[C@@H](O)[C@H](O[C@H]3O[C@H]([C@@H](C)N)CC[C@H]3N)[C@@H](N)C[C@H]2N)OC[C@]1(C)O.CN[C@@H]1[C@@H](O)[C@@H](O[C@@H]2[C@@H](O)[C@H](O[C@H]3O[C@H]([C@@H](C)NC)CC[C@H]3N)[C@@H](N)C[C@H]2N)OC[C@]1(C)O [Gentamicin Sulfate], C=CCN1C[C@H](C(=O)N(CCCN(C)C)C(=O)NCC)C[C@@H]2c3cccc4[nH]cc(c34)C[C@H]21 [Cabergoline] is lower in “z-score of subpopulation abundance” value: -0.2 for the first, -0.38 for the second.

Going from C[N+](C)(C)CCCCCCCCCC[N+](C)(C)C [Decamethonium Bromide] to CC[N+](C)(CC)CCOC(=O)C(O)(c1ccccc1)c1ccccc1 [Methylbenactyzine Bromide], the “z-score of subpopulation abundance” value falls from 0.07 to 0.06.

Going from C[CH2][Hg][S]c1ccccc1C(=O)[O-].[Na+] [Thimerosal] to CCN(C)C(=O)Oc1cccc([C@H](C)N(C)C)c1 [Rivastigmine Tartrate], the “z-score of subpopulation abundance” value falls from 7.64 to -0.17.
